Laboratory results taken from PubChem BioAssay (Tox21).
Where “and” joins values, the source holds several entries; their conditions need not be identical. Equal entries are not always repeated. Inconclusive results are not listed. Where a call stands in place of a potency, no number is given. Where a structure was tested more than once in an assay, its records may differ in their call. Calls of active or inactive are those of the source. Calls follow the shape of the dose curve; as a rule, active = well fitted curve in the direction sought with a large enough effect in the repeat runs; inconclusive = weak or mixed curves; inactive = no such curve, though single readings can be large; an effect the other way counts as inactive or inconclusive.

Experiments:
[1] = qHTS RealTime-Glo MT Cell Viability Assay in HepG2 cells - 40 hour (AID 1224870); also: nearly all actives have a fitted effect of over 50% in size
In short: (§1)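 HepG2 cells mixed with RealTime-Glo MT reagents (NanoLuc plus cell-permeant prosubstrate) were seeded at 600 cells/well, incubated 5 h at 37 C/5% CO2, then pinned with compounds in DMSO; nonlytic luminescence tracked viability during 40 h treatment.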

[2] = A CellTox Green Cytotoxicity Assay to monitor cytotoxicity in HEK293 cells - 40 hour (AID 1224871); also: nearly all actives have a fitted effect of over 45% in size
In short: (§2)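 Homogeneous no-lysis format: HEK293 cell suspension mixed with CellTox Green reagent, seeded, incubated 5 h at 37 C/5% CO2, then dosed by pintool with compound in DMSO.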

[3] = qHTS RealTime-Glo MT Cell Viability Assay in HEK293 cells - 16 hour (AID 1224872); also: nearly all actives have a fitted effect of over 50% in size; also: potency is read from the fitted curve at half-maximal effect
In short: (§3)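 Viability tracked continuously by luminescence as live cells reduce a prosubstrate for NanoLuc; HEK293 cells preincubated 5 h, compound-treated at 37 C, and read at 0, 8, 16, 24, 32 and 40 h.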

[4] = qHTS RealTime-Glo MT Cell Viability Assay in HepG2 cells - 8 hour (AID 1224873); also: nearly all actives have a fitted effect of over 55% in size
In short: as §1

[5] = qHTS RealTime-Glo MT Cell Viability Assay in HEK293 cells - 40 hour (AID 1224874); conditions: RealTime-Glo luminescence; max response: stronger effect = lower value; also: nearly all actives have a fitted effect of over 50% in size; also: potency is read from the fitted curve at half-maximal effect
In short: (§4)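 Measured as luminescence from the same continuously cultured HEK293 wells at successive time points (0, 8, 16, 24, 32, 40 h) after compound addition. Reagent present from seeding; dosing at 5 h; incubation 37 C.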

[6] = A CellTox Green Cytotoxicity Assay to monitor cytotoxicity in HEK293 cells - 24 hour (AID 1224875); also: series mostly up to about 77 µM; nearly all actives have a fitted effect of over 45% in size
In short: as §2

[7] = A CellTox Green Cytotoxicity Assay to monitor cytotoxicity in HepG2 cells - 16 hour (AID 1224876); also: nearly all actives have a fitted effect of over 45% in size; also: potency is read from the fitted curve at half-maximal effect
In short: (§5)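 Fluorescent DNA-binding dye, 600 HepG2 cells/well, 5 h preincubation then compound in DMSO; same plates read at 0–40 h, 37 C.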

[8] = qHTS RealTime-Glo MT Cell Viability Assay in HepG2 cells - 32 hour (AID 1224877); also: nearly all actives have a fitted effect of over 55% in size
In short: (§6)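 Viability was tracked continuously by NanoLuc luminescence from prosubstrate reduced by living HepG2 cells, at successive time points over 40 h of compound exposure. Cells with reagent were preincubated 5 h at 37 °C before compound addition.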

[9] = A CellTox Green Cytotoxicity Assay to monitor cytotoxicity in HepG2 cells - 24 hour (AID 1224878); also: nearly all actives have a fitted effect of over 45% in size; also: potency is read from the fitted curve at half-maximal effect
In short: as §5

[10] = A CellTox Green Cytotoxicity Assay to monitor cytotoxicity in HepG2 cells - 40 hour (AID 1224879); also: nearly all actives have a fitted effect of over 40% in size; also: potency is read from the fitted curve at half-maximal effect
In short: as §5

[11] = qHTS RealTime-Glo MT Cell Viability Assay in HEK293 cells - 0 hour (AID 1224880)
In short: as §4

[12] = A CellTox Green Cytotoxicity Assay to monitor cytotoxicity in HEK293 cells - 32 hour (AID 1224881); also: nearly all actives have a fitted effect of over 40% in size
In short: as §2

[13] = A CellTox Green Cytotoxicity Assay to monitor cytotoxicity in HepG2 cells - 0 hour (AID 1224882); also: nearly all actives have a fitted effect of over 35% in size; also: potency is read from the fitted curve at half-maximal effect
In short: as §5

[14] = A CellTox Green Cytotoxicity Assay to monitor cytotoxicity in HepG2 cells - 32 hour (AID 1224883); also: nearly all actives have a fitted effect of over 50% in size; also: potency is read from the fitted curve at half-maximal effect
In short: as §5

[15] = A CellTox Green Cytotoxicity Assay to monitor cytotoxicity in HEK293 cells - 8 hour (AID 1224884); also: nearly all actives have a fitted effect of over 35% in size
In short: as §2

[16] = qHTS RealTime-Glo MT Cell Viability Assay in HepG2 cells - 16 hour (AID 1224885); also: nearly all actives have a fitted effect of over 50% in size
In short: as §6

[17] = qHTS RealTime-Glo MT Cell Viability Assay in HEK293 cells - 24 hour (AID 1224886); also: nearly all actives have a fitted effect of over 50% in size; also: potency is read from the fitted curve at half-maximal effect
In short: as §3

[18] = A CellTox Green Cytotoxicity Assay to monitor cytotoxicity in HEK293 cells - 16 hour (AID 1224888); also: nearly all actives have a fitted effect of over 35% in size
In short: as §2

[19] = qHTS RealTime-Glo MT Cell Viability Assay in HepG2 cells - 0 hour (AID 1224889); also: nearly all actives have a fitted effect of over 50% in size
In short: as §6

[20] = qHTS RealTime-Glo MT Cell Viability Assay in HEK293 cells - 8 hour (AID 1224887); also: nearly all actives have a fitted effect of over 50% in size; also: potency is read from the fitted curve at half-maximal effect
In short: as §4

COc1ccc(C(=O)CC(=O)c2ccc(C(C)(C)C)cc2)cc1
Potency [1]: inactive
Potency [2]: inactive
Potency [3]: 29.6 µM (active) and inactive
Potency [4]: inactive
Potency [5]: 29.6 µM (active)
max response [5]: -14% (inactive)
Potency [6]: inactive
Potency [7]: inactive and 67.4 nM (active)
Potency [8]: inactive
Potency [9]: inactive and 75.6 nM (active)
Potency [10]: inactive and 67.4 nM (active)
Potency [11]: inactive
Potency [12]: inactive
Potency [13]: inactive and 75.6 nM (active)
Potency [14]: inactive and 67.4 nM (active)
Potency [15]: inactive
Potency [16]: inactive
Potency [17]: 29.6 µM (active) and inactive
Potency [18]: inactive
Potency [19]: inactive

Cc1c(OCC(F)(F)F)ccnc1CS(=O)c1nc2ccccc2[nH]1 (configuration not stated)
Potency [1]: inactive
Potency [2]: inactive
Potency [3]: 19.5 µM (active) and 23.9 µM (active)
Potency [4]: inactive
Potency [6]: inactive
Potency [7]: inactive
Potency [8]: inactive
Potency [9]: inactive
Potency [10]: inactive
Potency [11]: inactive
Potency [12]: inactive
Potency [13]: inactive
Potency [14]: inactive
Potency [15]: inactive
Potency [16]: inactive
Potency [17]: 19.5 µM (active) and 19 µM (active)
Potency [20]: 21.9 µM (active) and 23.9 µM (active)
Potency [18]: inactive
Potency [19]: inactive

CC(C)OC=O
Potency [1]: inactive
Potency [2]: inactive
Potency [4]: inactive
max response [5]: 5.62% (inactive) and -7.32% (inactive)
Potency [6]: inactive
Potency [8]: inactive
Potency [9]: inactive
Potency [10]: inactive
Potency [11]: inactive
Potency [12]: inactive
Potency [13]: inactive
Potency [14]: inactive
Potency [15]: inactive
Potency [16]: inactive
Potency [17]: inactive
Potency [20]: inactive
Potency [18]: inactive
Potency [19]: inactive
